Reference: PubChem BioAssay AID588773 (The Scripps Research Institute Molecular Screening Center, 2011)
The source made the active and inactive calls.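 The calls were made as follows: active = inhibition of plasma PAF acetylhydrolase at a set limit or more at 0.1 µM, with tenfold selectivity over all off-targets; inactive = inhibition below the limit or weaker selectivity.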

Assay: pPAFAH inhibition and serine hydrolase selectivity, late-stage follow-up, selectivity assay for pPAFAH inhibitor project, biochemical, gel-based, FP-Rh fluorescence, mouse, HTS hit compounds (AID 588773)
Settings: gel-based competitive ABPP, proteome, MW 32 kDa protein, at 10 µM

In the case of `CN(C)C(=O)Oc1noc2cc(Cl)ccc12`, the outcome is reported as “inactive”.
In the case of `O=C(Oc1ccc([N+](=O)[O-])cc1)N1CCC(N2CCCCC2)CC1`, the outcome is reported as “inactive”.
